Our source for the composite z-score and z-score values is PubChem BioAssay.

Activity calls are given as the source filed them. Unless noted, the rule behind the calls is not given here.

The nature of assay [1]: anti-His antibody binders, primary screen, artefact control for SMM control protein annotation, biochemical, small-molecule microarray, 635 nm fluorescence (AID 1128).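 Note: score merges feature fluorescence with signal-to-noise for each printed compound spot.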 The conditions noted are these: anti-His Alexa647 antibody binding, higher = more signal.
The test system of assay [2] is Human papillomavirus type 1a E7 protein (residues 1-88). The assay can be described thus: HPV1a E7 small-molecule binders, primary screen, biochemical, small-molecule microarray, residues 1-88, 635 nm (AID 1129). The note with it: small-molecule microarray binding, fluorescence 635 nm; higher = more signal.
For assay [3], the target named is Focal adhesion kinase 1 (Homo sapiens) (UniProt Q05397). The assay can be described thus: small-molecule microarray binders of FAK, primary screen, biochemical, 635/667 nm fluorescence, BSA, DTT (AID 1130).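 Note: composite of spot emission at 667 nm and signal to noise over triplicate slides.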 The conditions noted are these: PTK2 binding, 635 nm fluorescence, higher = more signal.
Chain of Focal adhesion kinase 1 (Homo sapiens) (Q05397 whole entry, looked up): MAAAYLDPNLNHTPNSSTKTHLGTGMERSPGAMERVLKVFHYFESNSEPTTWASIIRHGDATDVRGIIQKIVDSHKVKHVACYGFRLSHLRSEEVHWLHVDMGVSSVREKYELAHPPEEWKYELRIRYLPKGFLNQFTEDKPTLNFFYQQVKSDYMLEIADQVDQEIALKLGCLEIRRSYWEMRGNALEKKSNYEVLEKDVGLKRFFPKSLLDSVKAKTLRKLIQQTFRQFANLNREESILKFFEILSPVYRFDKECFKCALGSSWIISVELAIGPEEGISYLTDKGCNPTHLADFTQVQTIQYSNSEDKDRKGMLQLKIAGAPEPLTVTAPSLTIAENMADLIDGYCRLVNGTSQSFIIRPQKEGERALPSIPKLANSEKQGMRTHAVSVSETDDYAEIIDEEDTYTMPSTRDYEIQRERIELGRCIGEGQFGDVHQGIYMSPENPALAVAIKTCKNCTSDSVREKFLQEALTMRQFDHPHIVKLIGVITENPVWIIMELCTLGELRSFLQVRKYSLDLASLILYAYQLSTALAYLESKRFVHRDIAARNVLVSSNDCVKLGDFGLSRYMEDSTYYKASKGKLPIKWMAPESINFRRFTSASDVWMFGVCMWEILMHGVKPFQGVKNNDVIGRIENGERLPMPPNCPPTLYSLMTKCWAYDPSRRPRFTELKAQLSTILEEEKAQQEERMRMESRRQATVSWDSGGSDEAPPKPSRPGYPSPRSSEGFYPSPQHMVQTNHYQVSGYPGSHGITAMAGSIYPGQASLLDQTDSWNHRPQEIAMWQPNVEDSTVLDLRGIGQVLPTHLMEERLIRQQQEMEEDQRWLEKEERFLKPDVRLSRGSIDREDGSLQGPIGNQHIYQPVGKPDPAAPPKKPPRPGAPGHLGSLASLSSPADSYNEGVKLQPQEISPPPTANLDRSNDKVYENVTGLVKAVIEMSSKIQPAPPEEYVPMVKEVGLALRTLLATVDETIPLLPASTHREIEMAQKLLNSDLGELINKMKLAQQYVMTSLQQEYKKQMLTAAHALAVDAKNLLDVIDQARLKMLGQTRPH
In assay [4] the test system is Fibrinogen (Alexa647-labelled). Briefly: fibrinogen binders on compound microarrays, profiling panel, artefact control for SMM control-protein annotation, biochemical, small-molecule microarray, 635/667 nm fluorescence (AID 1131).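 Note: z-score merges 667 nm fluorescence with per-spot signal-to-noise over triplicate slides.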 The note with it: fibrinogen-A647 binding fluorescence, higher = more signal.
Assay [5] has as its target Follistatin (Homo sapiens) (UniProt P19883). The assay can be described thus: follistatin binders on small-molecule microarrays, primary screen, biochemical, small-molecule microarray, 635/667 nm fluorescence (AID 1132). The note with it: FST binding, 635 nm fluorescence, higher = more signal.
The target in assay [6] is Fibroblast growth factor 2 (Homo sapiens) (UniProt P09038). The assay can be described thus: FGF2 binders on small-molecule microarrays, primary screen, biochemical, small-molecule microarray, 635/667 nm fluorescence (AID 1133). The note with it: small-molecule microarray binding, FGF2, fluorescence 635/667; higher = more signal.
Chain of Fibroblast growth factor 2 (Homo sapiens) (P09038 whole entry, looked up): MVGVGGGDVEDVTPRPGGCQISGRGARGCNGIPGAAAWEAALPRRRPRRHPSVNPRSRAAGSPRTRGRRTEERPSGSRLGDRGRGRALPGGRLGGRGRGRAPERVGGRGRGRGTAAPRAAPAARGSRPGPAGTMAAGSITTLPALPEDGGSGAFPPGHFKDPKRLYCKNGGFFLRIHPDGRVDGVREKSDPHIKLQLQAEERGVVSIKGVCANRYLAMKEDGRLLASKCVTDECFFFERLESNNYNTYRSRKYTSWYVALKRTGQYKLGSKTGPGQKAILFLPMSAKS
Assay [7] is described as follows: mitochondrial membrane potential change in A549 cells, profiling panel, cell-based, JC-1 fluorescence, basal, 24 h, 100 nL (AID 1138).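 Note: A549 lung adenocarcinoma cells under basal conditions with no added stimulus; test concentration not given here.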 The note with it: higher = more signal.
Another assay concerns Lefty1. The assay can be described thus: Lefty1 binders on small-molecule microarrays, primary screen, biochemical, small-molecule microarray, 635/667 nm fluorescence (AID 1139). The note with it: small-molecule microarray binding, fluorescence 635/667; higher = more signal.
Assay [8] deals with wheat germ agglutinin (Triticum aestivum), Alexa647-labelled. Briefly: wheat germ agglutinin binders on compound microarrays, profiling panel, artefact control for SMM control-protein annotation, biochemical, small-molecule microarray, 635/667 nm fluorescence (AID 1140).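 Note: score merges 667 nm feature emission with signal to noise over triplicate slides.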 The conditions noted are these: WGA-A647 binding, 635 nm fluorescence, higher = more signal.
Assay [9] concerns the target Luciferin 4-monooxygenase (Photinus pyralis) (UniProt P08659). Briefly: firefly luciferase enzyme inhibitors, primary screen, biochemical, luminescence, purified enzyme, 2006 set (AID 1141).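 Note: cell-free assay with purified firefly luciferase at 100 ng per well in PBS; test concentration not given here.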 The conditions noted are these: SteadyGlo luminescence, 30 min, higher = more signal, called active from +8 up or from −8 down.
Assay [10] concerns Wnt5a (protein binding on small-molecule microarray). Briefly: Wnt5a binders on small-molecule microarray, primary screen, biophysical, 635/667 nm fluorescence (AID 1142).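 Note: fluorescence read at 667 nm with signal to noise per printed feature.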 The note with it: 635 nm fluorescence, higher = more signal.
Assay [11] is described as follows: cell viability in Huh7 cells, primary screen, cytotoxicity control for HCV replication inhibitor project, CellTiter-Glo luminescence, basal, 48 h (AID 1143).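 Note: Huh7 hepatoma cells carrying a hepatitis C replication reporter with no stimulus; test concentration not given here.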 The note with it: Huh7 HCV replicon, higher = more signal, called active from +8 up or from −8 down.
Assay [12] can be described thus: P. aeruginosa biofilm formation inhibitors, primary screen, PAO1 strain, BacTiter-Glo luminescence, LB-PBS (AID 1144). The conditions noted are these: 12 h, higher = more signal.
Assay [13] in a line: CREB reporter modulators without forskolin, primary screen, cell-based, PC12, CRE-LacZ reporter, unstimulated (AID 1145). The conditions noted are these: no forskolin, luminescence, 4.5 h, higher = more signal, called active from +8 up or from −8 down.
Assay [14] can be described thus: CREB reporter modulators under forskolin, primary screen, cell-based, PC12, CRE-LacZ reporter, forskolin-stimulated (AID 1146).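 Note: PC12 cells with 6xCRE LacZ reporter stimulated by forskolin 10 µM; beta-galactosidase reporter signal reflecting CREB driven transcription.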 The conditions noted are these: luminescence, 4.5 h, higher = more signal, called active from +8 up or from −8 down.
Assay [15] has as its target Streptavidin (Streptomyces avidinii) (UniProt P22629). The assay can be described thus: streptavidin binders on small-molecule microarray, primary screen, artefact control for SMM compound annotation, biophysical, 635/667 nm fluorescence (AID 1147).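 Note: signal reflects streptavidin binding to arrayed compounds as a control protein.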 The note with it: streptavidin binding, higher = more signal.
Assay [16] can be described thus: small-molecule binders of probe aInhba, primary screen, biochemical, small-molecule microarray, 635/667 nm fluorescence (AID 1148).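 Note: score merges 667nm spot fluorescence with signal-to-noise for antibody binding to printed compounds.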 The note with it: higher = more signal.
The target of assay [17] is Torsin-1A (Homo sapiens) (UniProt O14656). Briefly: torsin A binders from cell lysate, primary screen, small-molecule microarray, wild-type, 635/667 nm (AID 1149). The conditions noted are these: COS7 hTOR1A-WT lysate, 635 nm fluorescence, higher = more signal.
Chain of Torsin-1A (Homo sapiens) (O14656 whole entry, looked up): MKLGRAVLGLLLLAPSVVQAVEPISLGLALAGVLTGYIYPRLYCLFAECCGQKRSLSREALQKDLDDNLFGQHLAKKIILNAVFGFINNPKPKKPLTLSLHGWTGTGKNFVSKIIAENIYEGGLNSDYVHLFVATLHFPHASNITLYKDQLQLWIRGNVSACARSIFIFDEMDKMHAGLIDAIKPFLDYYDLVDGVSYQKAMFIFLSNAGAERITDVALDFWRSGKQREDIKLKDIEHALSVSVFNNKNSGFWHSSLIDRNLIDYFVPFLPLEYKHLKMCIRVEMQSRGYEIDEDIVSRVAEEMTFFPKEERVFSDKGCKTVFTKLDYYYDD
Assay [18] shares this target. The assay can be described thus: small-molecule binders of mutant TOR1A in lysate, primary screen, cell lysate, small-molecule microarray, COS7 lysate, 635/667 nm fluorescence (AID 1150).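 Note: score pools 667 nm emission and signal to noise measuring lysate protein binding.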 The conditions noted are these: COS7 hTOR1A mutant lysate, 635 nm fluorescence, higher = more signal.
In assay [19] the test system is Sonic hedgehog protein (Shh). Briefly: small-molecule binders of Shh protein, primary screen, biochemical, small-molecule microarray, 635/667 nm fluorescence (AID 1151).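 Note: Shh protein binding to compounds spotted on small-molecule microarray slides; score combines spot fluorescence intensity with signal-to-noise across triplicate slides.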 The note with it: small-molecule microarray binding, 635 nm fluorescence; higher = more signal.

Chain of Streptavidin (Streptomyces avidinii) (P22629 whole entry, looked up): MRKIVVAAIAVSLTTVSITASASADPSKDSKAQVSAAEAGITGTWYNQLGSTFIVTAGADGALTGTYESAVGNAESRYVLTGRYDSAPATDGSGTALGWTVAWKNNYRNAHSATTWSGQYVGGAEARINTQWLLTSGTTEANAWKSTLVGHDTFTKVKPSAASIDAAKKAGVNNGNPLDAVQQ
Chain of Follistatin (Homo sapiens) (P19883 whole entry, looked up): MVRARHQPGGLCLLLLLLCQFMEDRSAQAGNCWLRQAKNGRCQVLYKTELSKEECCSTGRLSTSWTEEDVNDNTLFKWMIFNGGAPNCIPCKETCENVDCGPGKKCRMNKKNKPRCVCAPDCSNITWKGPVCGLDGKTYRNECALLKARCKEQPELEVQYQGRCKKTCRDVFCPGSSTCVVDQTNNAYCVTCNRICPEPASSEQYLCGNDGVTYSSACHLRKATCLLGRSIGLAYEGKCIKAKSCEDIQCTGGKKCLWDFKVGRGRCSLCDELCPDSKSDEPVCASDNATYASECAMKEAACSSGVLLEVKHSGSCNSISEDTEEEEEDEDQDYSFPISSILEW
Chain of Luciferin 4-monooxygenase (Photinus pyralis) (P08659 whole entry, looked up): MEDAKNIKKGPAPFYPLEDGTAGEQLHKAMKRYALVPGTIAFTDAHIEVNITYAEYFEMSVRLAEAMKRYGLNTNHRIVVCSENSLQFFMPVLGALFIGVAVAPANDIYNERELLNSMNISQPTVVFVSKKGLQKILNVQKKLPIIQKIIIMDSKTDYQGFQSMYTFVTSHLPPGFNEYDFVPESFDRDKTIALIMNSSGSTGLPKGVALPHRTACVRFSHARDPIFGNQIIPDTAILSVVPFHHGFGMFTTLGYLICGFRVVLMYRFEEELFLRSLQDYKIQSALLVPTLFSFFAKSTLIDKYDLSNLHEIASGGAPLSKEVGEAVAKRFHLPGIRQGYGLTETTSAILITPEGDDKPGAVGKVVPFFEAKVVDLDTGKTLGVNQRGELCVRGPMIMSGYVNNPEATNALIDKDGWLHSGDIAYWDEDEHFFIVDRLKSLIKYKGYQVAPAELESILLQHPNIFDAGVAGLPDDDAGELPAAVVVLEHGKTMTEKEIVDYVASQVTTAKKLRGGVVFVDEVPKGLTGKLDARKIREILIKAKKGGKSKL

Turning to `C#C[C@H]1Oc2ccccc2S(=O)(=O)N2CCC[C@@H]12`, the composite z-score was -0.233 in assay [1]; -0.704 in assay [2]; -0.434 in assay [3]; -0.597 in assay [4]; 0.963 in [5]; 0.0278 in assay [6]. For the same compound, the composite z-score in the assay with Lefty1 is 1.51; in assay [8], -0.719; in assay [10], -0.0713; in [15] it was -0.14; in assay [16], -0.278; with Torsin-1A (Homo sapiens) [17], 0.461. Besides, the composite z-score with Torsin-1A (Homo sapiens) [18] is 0.512; in [19], 1.63. Moreover, the z-score in assay [7] is 0.092; in assay [9] it was 0.119 (inactive); in [11], -0.0352 (inactive); in [12], -0.0287 (inactive); in assay [13], 0.126 (inactive); in assay [14] it was 1.3 (inactive).
`COCC1C2CC[C@H]3C(OCc4ccc(F)cc4C(F)(F)F)OC[C@]4(C)[C@H]3C2=C(CN4C(=O)OC(C)(C)C)[C@H](C)C1COC` (stereo not given in full): the composite z-score in assay [1] is 0.976; in [2], 1.18; in assay [3] it was 0.475; in assay [4] it was 0.764; in assay [5] it was 0.342; in assay [6], -0.593. In addition, the composite z-score with Lefty1 is -0.348; in assay [8], 1.14; in [10], 0.33; in [15], 1.2; in [16], 0.385; in the assay with Torsin-1A (Homo sapiens) [17] it was 0.404. The composite z-score in the assay with Torsin-1A (Homo sapiens) [18] was 1.35; in assay [19], -1.4. In addition, the z-score was 1.52 in assay [7]; 0.248 (inactive) in assay [9]; -1.84 (inactive) in assay [11]; 0.338 (inactive) in assay [12]; 0.0007 (inactive) in assay [13]; 0.172 (inactive) in [14].
Consider `C=C(CCCC)C(=O)CC[C@H](OC(C)=O)c1ccc(CO)o1`, for which the composite z-score was -0.273 in assay [1]; 0.228 in assay [2]; -0.0408 in assay [3]; -0.332 in [4]; 1.03 in assay [5]; 0.361 in assay [6]. Besides, the composite z-score was 0.861 in the assay on Lefty1; -0.276 in [8]; 0.0631 in assay [10]; -0.264 in assay [15]; -0.0427 in assay [16]; -0.423 with Torsin-1A (Homo sapiens) [17]. Moreover, the composite z-score in the assay with Torsin-1A (Homo sapiens) [18] came out at 0.794; in assay [19] it was 1.99. For the same compound, the z-score in assay [7] was -0.0332; in [9], -1.77 (inactive); in [11] it was -3.11 (inactive); in [12], -0.312 (inactive); in [13], 0.508 (inactive); in assay [14], -0.79 (inactive).
`COC(=O)c1nc2oc1CC[C@@H](CO)NC(=O)N(C)Cc1cn(nn1)C[C@H](Cc1ccccc1)NC2=O`: the composite z-score in assay [1] is 0.0255; in assay [2], -0.151; in [3], -0.242; in assay [4], 0.0318; in [5] it was 0.905; in assay [6] it was 1.06. The composite z-score is 0.17 in the assay on Lefty1; 0.536 in assay [8]; -0.0811 in [10]; -0.357 in assay [15]; -0.016 in assay [16]; -0.685 with Torsin-1A (Homo sapiens) [17]. In addition, the composite z-score was -1.25 with Torsin-1A (Homo sapiens) [18] and 0.337 in assay [19]. For the same compound, the z-score in [7] is 0.457; in assay [9], 0.376 (inactive); in assay [11], -0.0962 (inactive); in assay [12], 0.0307 (inactive); in assay [13] it was 4.65 (inactive); in [14], 0.338 (inactive).
For the compound `O=C1NC(=O)C2C1C=CC(C(O)c1cccs1)N2Nc1ccccn1` (stereo not given), the composite z-score is 1.23 in [1]; 0.532 in [2]; -0.374 in [3]; 0.725 in [4]; 0.131 in [5]; 0.0343 in assay [6]. The composite z-score is 0.0773 in the assay with Lefty1; -0.0456 in assay [8]; 0.0343 in assay [10]; -0.0099 in assay [15]; -0.214 in [16]; 0.484 with Torsin-1A (Homo sapiens) [17]. Besides, the composite z-score is 0.244 in the assay with Torsin-1A (Homo sapiens) [18] and -0.0541 in [19]. For the same compound, the z-score was 0.543 in assay [7]; -1.68 (inactive) in assay [9]; 0.847 (inactive) in [11]; -1.39 (inactive) in [12]; -0.712 (inactive) in [13]; -1.04 (inactive) in [14].
